High-throughput results (PubChem BioAssay)
Vc quorum ag: quorum light induction in luxS cqsA deficient V. cholerae; activation, % at 18.7 µM; 350,000 tested, 0.16% active; AID 588436; V. cholerae BH1578 lux reporter, luminescence, 6 h; in the data active = activation mostly above about 9.7%, no sharp cut-off
VHR inh abs: inhibitors of human VHR1 phosphatase (DUSP3); P51452; recombinant VHR phosphatase, pNPP absorbance; inhibition, % at 13.3 µM; 290,000 tested, 0.52% active; AID 1654; in the data active = inhibition above about 50%
Target sequence (P51452 whole entry, looked up): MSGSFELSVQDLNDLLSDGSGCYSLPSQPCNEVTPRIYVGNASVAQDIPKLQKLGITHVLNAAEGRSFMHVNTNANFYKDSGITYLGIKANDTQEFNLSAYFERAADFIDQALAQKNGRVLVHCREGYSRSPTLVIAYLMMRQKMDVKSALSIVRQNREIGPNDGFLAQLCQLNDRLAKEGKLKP
TcdB GH inh: blocks C. difficile toxin B glycohydrolase activity; P18177; TcdB glycohydrolase enzymatic assay, plate reader; inhibition, % at 9.99 µM; 350,000 tested, 0.24% active; AID 652162; in the data active = inhibition above about 10%
SARS 3CLpro inh: SARS-CoV 3CLpro protease inhibition | AID 1706 | recombinant SARS-CoV 3CLpro, quenched FRET peptide cleavage | P0C6X7 | inhibition, % at 6 µM | 290,000 tested, 0.14% active; in the data active = inhibition above about 12%
PriA SSB inh: inhibitors of Klebsiella pneumoniae PriA binding to SSB C-terminal tail | 430,000 tested, 0.6% active | AlphaScreen SSBct-PriA binding, biotinylated peptide | inhibition, % at 33 µM; in the data active = inhibition mostly above about 37%, no sharp cut-off; inactive = mostly below about 20%;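 note: plate controls were negative control peptide for no effect and reference peptide for full effect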
CCHF vOTU inh: blocks the CCHF virus ovarian tumor domain protease. CCHFV vOTU protease, Pep-AMC fluorescence. inhibition, % at 11.5 µM. 370,000 tested, 0.55% active; in the data active = inhibition above about 30%; note: 0% = vehicle wells with enzyme and 100% = no enzyme wells
Numbers without * were called inactive; ! = a repeat was not active. This is a sample that favours compounds with a hit; in the whole collection about 1.3% have one here.

`COn1c(-c2ccc(Cl)cc2)nc2ccc(Cl)cc21` gave Vc quorum ag -4.6, VHR inh abs 27.7, SARS 3CLpro inh 0.8, PriA SSB inh -25.0 and CCHF vOTU inh 3.6.
O=C(Nc1ccc(N2CCOCC2)c(Cl)c1)c1ccc(Cl)cc1 was read as Vc quorum ag inactive, VHR inh abs 4.0, TcdB GH inh 22.1*, SARS 3CLpro inh 4.9, PriA SSB inh -15.7 and CCHF vOTU inh 11.0.
CCNC(=O)NCC(C)(O)CCSC (stereo not drawn) was read as PriA SSB inh -6.0.
Screening Oc1ccccc1-c1n[nH]c(-c2ccccn2)n1 returned PriA SSB inh 93.8*.
`Cc1ccc2c(C)c(C(=O)N3CCN(c4ncccn4)CC3)oc2c1C` gave Vc quorum ag -0.3, VHR inh abs 20.8, TcdB GH inh 1.1, SARS 3CLpro inh 3.6, PriA SSB inh 84.7* and CCHF vOTU inh 4.7.
Screening CCC(CO)Nc1ncnc2c1cnn2-c1ccc(OC)cc1 (stereo not drawn) returned Vc quorum ag 0.2, VHR inh abs -12.8, TcdB GH inh -0.1, SARS 3CLpro inh 0.8, PriA SSB inh 115.4* and CCHF vOTU inh 3.8.
O=C(Nc1nc(-c2cc(Cl)sc2Cl)cs1)c1cccc(C(F)(F)F)c1 was read as PriA SSB inh -12.0.
`Cc1csc(NC(=O)CSc2ncc(-c3ccccc3)[nH]2)n1` gave Vc quorum ag inactive, VHR inh abs -3.8, TcdB GH inh 0.6, SARS 3CLpro inh -0.7, PriA SSB inh 42.0*! and CCHF vOTU inh -18.2.
For O=C(/C=C/c1ccco1)NC(=S)Nc1ccccc1N1CCCC1 the results were Vc quorum ag -0.2, VHR inh abs 56.3*, SARS 3CLpro inh 1.2, PriA SSB inh 21.8 and CCHF vOTU inh 21.6.
Screening C[C@H](NC(=O)c1ccco1)C(=O)Nc1nnc(SCc2ccccc2)s1 returned Vc quorum ag -0.3, TcdB GH inh -9.1, PriA SSB inh -4.9 and CCHF vOTU inh 12.6.
`O=C(CCC1=NS(=O)(=O)c2ccccc2N1)N1CCN(c2ccccc2F)CC1` gave PriA SSB inh -4.0.
`C=CCn1c(CCN2C(=O)c3cccc4cccc(c34)C2=O)nnc1SCc1ccc(C(=O)OC)cc1` gave PriA SSB inh -11.0.
Screening CNC(=O)COc1ccccc1C(=O)Nc1ccc2c(c1)oc1ccccc12 returned Vc quorum ag 2.4, VHR inh abs 55.3*, SARS 3CLpro inh 0.4, PriA SSB inh -7.7 and CCHF vOTU inh -3.6.
`CN[C@@H]1[C@H](O)[C@H](NC)[C@H]2O[C@@]3(O)C(=O)C[C@@H](C)O[C@H]3O[C@@H]2[C@H]1O` gave Vc quorum ag 71.8*, VHR inh abs 2.4, TcdB GH inh -0.1, SARS 3CLpro inh -2.7, PriA SSB inh -5.3 and CCHF vOTU inh 13.0.
For CCN(CC)CCN(C(=O)/C=C/c1cccs1)c1nc2ccc(OC)cc2s1 the results were Vc quorum ag inactive, TcdB GH inh 1.6, PriA SSB inh 1.6 and CCHF vOTU inh -13.2.
Screening CN1CCN(c2ccc([N+](=O)[O-])c(N3CCCC3)c2)CC1 returned PriA SSB inh 57.9*.
Screening CCC(C(=O)NC1CCCC1)N(C(=O)Cn1nnc(-c2ccc(C)o2)n1)c1ccc(F)cc1 (stereo not drawn) returned Vc quorum ag inactive, VHR inh abs 52.9*, TcdB GH inh 1.8, SARS 3CLpro inh -2.9, PriA SSB inh -6.5 and CCHF vOTU inh -3.1.
O=C(Nc1cnn([C@H]2CCOC2)c1)C1(c2ccccc2)CCOCC1 was read as PriA SSB inh -12.0.
O=C(COc1ccccc1F)NCCCn1nc(-c2ccc(Cl)cc2)ccc1=O was read as PriA SSB inh -4.0.
CCCCCCCCCCCCCCCCCC(=O)N/N=C/c1ccc(Sc2cccc3cccnc23)o1 was read as PriA SSB inh active.
Screening COc1ccc(C(O)(C(C)C)C(CN2CCOCC2)c2ccccc2)cc1 (stereo not drawn) returned Vc quorum ag -0.1, VHR inh abs -11.0, TcdB GH inh 21.3*, SARS 3CLpro inh 2.5, PriA SSB inh 7.6 and CCHF vOTU inh -7.5.
For CC(C)(C)c1ccc(-c2nnc3sc(-c4cnccn4)nn23)cc1 the results were PriA SSB inh 51.0*.
`C/C(CC(C)C)=N\NC(=O)Nc1ccccc1` gave Vc quorum ag -0.4, VHR inh abs 50.8*, TcdB GH inh -0.9, SARS 3CLpro inh -2.4 and CCHF vOTU inh 1.4.
Screening C[C@](O)(CNS(=O)(=O)c1cccc2nsnc12)c1cc2ccccc2s1 returned PriA SSB inh 1.0.
Screening Cc1[nH]n(-c2ccccc2)c(=O)c1/C=N/N1C(=O)c2ccc3c4c(ccc(c24)C1=O)CC3 returned Vc quorum ag -0.2, VHR inh abs 51.3*, SARS 3CLpro inh 2.5 and CCHF vOTU inh 7.6.
Screening c1ccc(Nc2cccc(Nc3ccccc3)n2)cc1 returned Vc quorum ag inactive, VHR inh abs 28.6, SARS 3CLpro inh 3.6, PriA SSB inh 71.7* and CCHF vOTU inh 11.1.
`O=c1c2c(-c3ccc([N+](=O)[O-])cc3)ccnc2[nH]n1-c1ccccc1` gave Vc quorum ag -8.3, VHR inh abs 58.1*, TcdB GH inh -0.3, SARS 3CLpro inh -5.2, PriA SSB inh -0.2 and CCHF vOTU inh 8.6.
For COc1ccc(CNC(=O)/C=C/c2ccc(OCCCF)cc2)cc1 the results were Vc quorum ag inactive, VHR inh abs 10.2, SARS 3CLpro inh 5.7, PriA SSB inh -9.0 and CCHF vOTU inh 14.0.
For COc1ccc(Cl)c2sc(N3CCN(C(=O)COc4ccccc4)CC3)nc12 the results were PriA SSB inh -2.0.
For CCCCOc1ccc(C(=O)N2CCC(c3nc4ccccc4[nH]3)CC2)cc1 the results were PriA SSB inh 91.0*.
For O=C(c1ccc(NS(=O)(=O)c2cccc(C(F)(F)F)c2)cc1)N1CCCCCC1 the results were PriA SSB inh 14.0.
Cc1cc(N2CCN(c3cccc(C)c3C)CC2)nc(-c2ccccc2)n1 was read as Vc quorum ag 0.6, VHR inh abs 52.9*, SARS 3CLpro inh 0.3, PriA SSB inh -10.3 and CCHF vOTU inh 7.5.
Screening O=C(Nc1nc(-c2ccccn2)cs1)c1ccc(I)cc1 returned PriA SSB inh 38.9.
`COc1cc2nc(NC(=O)c3cc(=O)c4ccccc4o3)sc2cc1OC` gave PriA SSB inh -3.0.
`CCCCNC(=O)CN(c1cccc(F)c1)S(C)(=O)=O` gave Vc quorum ag -1.0, VHR inh abs 33.2, SARS 3CLpro inh 0.7, PriA SSB inh -0.3 and CCHF vOTU inh 3.6.
For Cc1ccc2c(c1)CC1(CN2C)C(=O)OC2(CCCCC2)OC1=O the results were Vc quorum ag 16.7*, VHR inh abs 12.1, SARS 3CLpro inh 2.2, PriA SSB inh -1.2 and CCHF vOTU inh -2.5.
Screening CCOC(=O)Cc1nnc(Nc2ccc(C)cc2C)c2ccccc12 returned Vc quorum ag -0.4, VHR inh abs -2.9, SARS 3CLpro inh 0.6, PriA SSB inh -0.2 and CCHF vOTU inh -11.1.
`Cc1nnc(SCc2cccc3ccccc23)n(N)c1=O` gave Vc quorum ag -1.5, VHR inh abs -4.5, TcdB GH inh 0.9, SARS 3CLpro inh 5.3, PriA SSB inh -1.7 and CCHF vOTU inh -6.4.
For CC(=O)Nc1nc(SCC(=O)Nc2nc(C)cs2)[nH]c(=O)c1NC(=O)c1ccccc1 the results were PriA SSB inh -2.0.
CC(C)(C)c1cc(C(=O)O)nc2ncnn12 was read as PriA SSB inh 4.0.
`Cc1ccc(C)c(-c2cc(C(=O)O)[nH]n2)c1` gave PriA SSB inh 1.0.
COc1ccccc1NC(=O)c1oc2ccccc2c1C was read as Vc quorum ag -0.8, TcdB GH inh -2.2, PriA SSB inh -12.0 and CCHF vOTU inh -7.3.
Cc1nnc2ccc(N3CCN(C(=O)C(C)Oc4ccc5c(c4)OCO5)CC3)nn12 (stereo not drawn) was read as PriA SSB inh -3.0.
